Compound activity: PubChem, National Center for Advancing Translational Sciences (NCATS)
Compounds with a hit are over-represented: about 3.2% of the library has one in this group of screens.
Nrf2 ARE act – Nrf2 pathway activation | AREc32 ARE-luciferase reporter (MCF7-derived line), luminescence, 24 h | Potency, µM (highest dose often 46.1 µM), for the others: top-dose activation, most hits filed as activators | 0.31% of 410,000 active | AID 624171; further: potency means the concentration at half of the fitted maximal effect; % of control where 0% means no effect; nearly all actives have a fitted effect of over 65% in size
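Steps: seed AREc32_Fluc cells (1000/well, 5% FBS OPTI-MEM); incubate overnight at 37 deg C; add 23 nL compound; incubate 24 hr; add Steady-Glo; hold 30 min RT; read luminescence.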
BRCA1 expr up – BRCA1 expression activation; MCF7-BRCA1-FFLuc reporter, luminescence, 48 h; response scale: scaled: vehicle 0%, 10 µM genistein 100%; Potency, µM (top dose mostly 46.1 µM), inactives show top-dose activation, most hits filed as activators; 1.1% of 380,000 active; further: potency means the concentration at half of the fitted maximal effect; nearly all actives have a fitted effect of over 80% in size
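MCF7 cells carrying a BRCA1-firefly luciferase reporter (2000 cells/well, phenol-red free MEM) were attached for 2 h at 37 °C, then given compounds for 48 h. Luminescence was read 15 min after luciferase reagent; activity normalized to genistein (10 microM) and DMSO.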
IL-2 act – activates IL-2 in a cell-based reporter assay; IL-2 activation reporter assay, cell-based qHTS; stimulated with anti-CD3/CD4/CD28 beads; in transgenic mouse T cells; 0.065% of 360,000 active; activation, % (series mostly up to about 46 µM); in the data active means activation above about 50%; inconclusive means mostly about 30% to 49%; further: 0% is about no effect
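Screening format: compound pinned onto unstimulated transgenic mouse T cells, 60 min incubation, then anti-CD3/anti-CD4/anti-CD28 bead stimulation for 18 hours at 37 degrees C, followed by EGFP and DsRed detection.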
p53 reactivator – restores transcriptional activity of mutant p53 | H1299 p53-A138V BP100-luciferase reporter, luminescence, 24 h | Potency, µM (doses to about 92.2 µM), without a hit: at the top dose activity change, positive = activation, usual class: activators | 0.063% of 320,000 active | AID 504706; further: potency means the concentration at half of the fitted maximal effect; % of control where 0% means no effect; nearly all actives have a fitted effect of over 45% in size
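H1299 (p53-null), stable ts p53-A138V + BP100-Luc; 1000 cells/well, Opti-MEM/10% FBS; cpd 4 pt, 1:5; 24 h, 37 deg C, 5% CO2; detection reagent 10 min RT; luminescence.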
A549 tox – counter-screen for Nrf2 inhibitors: cytotoxicity in A549 cells; A549 ARE-Fluc cells, CellTiter-Fluor viability, 18-24 h; Potency, µM (top dose mostly 46 µM), for inactives: at the top dose activity change, negative = cytotoxicity, usual class: inhibitors; 0.16% of 390,000 active; further: potency means the concentration at half of the fitted maximal effect; on the % scale 0 is the no-effect control and ±100 the full control effect
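A549 ARE-Fluc cells in 5% FBS OPTI-MEM, 5000 cells/well, rested 2 h then exposed to compounds in concentration-response for 18-24 h at 37 °C. Viability by CellTiter-Fluor fluorescence (Ex 405/Em 525) after 30 min; luciferase luminescence (BugLite, 15 min, RT) read afterwards.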
Nrf2 inh – blocks Nrf2 signaling; A549 ARE-Fluc reporter, luciferase luminescence, 18-24 h; Potency, µM (titrated, usually from 46 µM), without a hit: at the highest dose activity change, negative = inhibition, most hits filed as inhibitors; 2.1% of 360,000 active; AID 504444; further: potency means the concentration at half of the fitted maximal effect; on the % scale 0 is the no-effect control and ±100 the full control effect; nearly all actives have a fitted effect of over 60% in size
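Two sequential reads on A549 ARE_Fluc cells exposed to compound for 18-24 h: a CellTiter-Fluor fluorescence read for viability, then a luciferase luminescence read for Nrf2/ARE activity.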
* = called active by the depositor; u = inconclusive; x = no result shown. Unless noted, the call rests on the fitted dose curve; in most records, active means well fitted curve in the direction sought with a large enough effect; inconclusive means small, poorly fitted or top-dose-only effect, or another doubt; inactive means no such curve, though single readings can be large; an effect the other way counts as inactive or inconclusive.

SMILES	Nrf2 ARE act	BRCA1 expr up	IL-2 act	p53 reactivator	A549 tox	Nrf2 inh
CCCS(=O)(=O)NCCc1sc2nc(-c3ccc(F)cc3)nn2c1C	0%	x	x	x	-13%	x
Cc1oc(-c2ccc(C(=O)NCc3ccccc3)cc2)nc1CN1CCc2ccccc21	4%	x	x	x	-9%	x
COc1ccccc1CCNC(=O)C1(c2cccs2)CCOCC1	-1%	x	x	x	-3%	x
CCOC(=O)c1ccc(NC(=O)Cn2cc(C(=O)C3CC3)c3ccccc32)cc1	0%	x	x	x	-8%	-7%
COc1ccc(-c2nn(-c3ccccc3)cc2C(=O)NC(=S)NNC(=O)c2ccncc2)cc1	-1%	-49%	1	6%	-15%	21µM*
CC(=O)NCCc1nc2ccccc2n1CCCCOc1ccc(Cl)cc1	7%	x	x	x	2%	u
COc1ccc(NC(=O)c2cccnn2)cc1	1%	13µM*	-5	17%	2%	-7%
OC1CCN(c2c3c(nc4cc(-c5cccc(F)c5)nn24)CCCC3)CC1	8%	-6%	-1	18%	u	23µM*
CCC(C)N1C(=O)S/C(=C/c2ccc(N3CCOCC3)cc2C)C1=O (stereo unspecified)	4%	8.9µM*	-5	u	-7%	13%
COc1ccccc1N1CCN(/N=C/c2ccc([N+](=O)[O-])cc2)CC1	2%	5µM*	0	x	-8%	-10%
CCc1ccc2[nH]c(=O)c(CN(Cc3cccnc3)Cc3nnnn3Cc3ccccc3)cc2c1	x	0%	x	x	u	u
Cc1cccc(Nc2nc(-c3ccc4c(c3)OCCO4)cs2)c1	5%	u	0	u	3%	u
COc1ccc(OC)c(CNC(=O)CN(c2ccc(C)cc2)S(=O)(=O)N(C)C)c1	0%	-3%	x	x	0%	2%
COc1ccc(-c2noc(CCC(=O)Nc3ccc(C(F)(F)F)cc3)n2)cc1	0%	-19%	x	x	-6%	18µM*
c1ccc(CCc2nc(-c3cccnc3)no2)cc1	10%	10µM*	-1	u	2%	7%
Cc1nnsc1S(=O)(=O)c1ccccc1	1%	-18%	0	3%	0%	8.2µM*
CCCOc1cccc(C(=O)Nc2ccc3c(c2)OCCO3)c1	-1%	7.9µM*	-1	24%	-3%	u
N#Cc1ccccc1NC(=O)CSC1=Nc2ccccc2C2CC=NN12 (stereo unspecified)	5%	-4%	-1	-2%	1%	-19%
Cc1cc(C)n(-c2nc3ccccc3nc2Nc2cccc(C(=O)NCCc3ccccc3)c2)n1	-4%	x	x	x	-3%	10%
CC(C)c1ccc(S(=O)(=O)N2CCC(N3CCN(Cc4ccccc4)C(=O)C3=O)CC2)cc1	1%	x	x	x	-1%	u
O=S(=O)(Nc1cccc(F)c1)c1ccc2[nH]c3c(c2c1)CCCCC3	0%	x	x	x	-2%	u
COc1ccc(N/C=C\C(=O)c2ccc3c(c2)OCO3)cc1	0%	0%	-2	u	-16%	u
Cc1ccc(CCNC(=O)Cn2c(-c3cccs3)cc3ccccc32)cc1	5%	x	x	x	0%	1%
C=CCn1c(SCC(=O)N2CCN(c3ccc(F)cc3)CC2)nnc1-c1ccco1	0%	-25%	-4	-9%	-14%	18µM*
Cc1ccc(CNC(=O)c2cc3c(=O)n(Cc4cccnc4)ccc3nc2C)cc1	1%	x	x	x	2%	-22%
SMILES	Nrf2 ARE act	BRCA1 expr up	IL-2 act	p53 reactivator	A549 tox	Nrf2 inh
C/C(=N\Nc1ncc(Cl)cc1Cl)c1ccc2c(c1)OCO2	4%	5.6µM*	-1	3%	0%	0%
O=C(c1ccccc1O)N(Cc1cccs1)Cc1cccs1	x	x	x	x	3%	u
O=C(N/N=C/c1ccco1)Nc1ccccc1	u	6.3µM*	-2	u	7%	29%
COc1cccc(Cn2c(=O)n(-c3ccccc3C)c(=O)c3c2c2cc(C)ccc2n3C)c1	0%	0%	x	x	-16%	u
Cc1ccc(C(=O)Nc2nc(-c3ccc4c(c3)OCCO4)cs2)o1	3%	8.9µM*	0	x	x	x
Cc1ccc(-n2nc3c(=O)n(CC(=O)NCc4ccccc4)nc(C)c3c2C)cc1	-1%	4%	0	12%	-1%	u
CCc1ccc(CNC(=O)c2ccc3c(c2)nc2n3CCOC2)cc1	1%	x	x	x	1%	x
C=CCN=Cc1c(C)[nH]n(-c2ccccc2)c1=O	5%	13µM*	-5	u	5%	u
CC(=O)c1ccc(NC(=O)CSc2nc(=O)n(CCN3CCOCC3)c3c2CCC3)cc1	3%	-10%	-2	2%	1%	-1%
CC(C)(C)OC(=O)N1CCC[C@H]1c1nnc(SCc2ccc(Cl)cc2)o1	3%	-19%	-4	-2%	0%	-10%
O=C1c2ccccc2C(=O)N1c1cnc2ccccc2c1	x	x	x	x	10%	10%
COc1ccccc1CCNC(=O)c1ccc(Br)s1	1%	8.9µM*	1	7%	-1%	-4%
c1ccc(CSc2nnc(Cc3ccccc3)o2)cc1	3%	13µM*	2	3%	13%	u
CC(=O)c1sc(N/N=C\c2cccc(Br)c2)nc1C	6%	27%	2	u	-5%	27%
CCCC(=O)Nc1ccc(C(=O)Nc2cc(C(F)(F)F)ccc2Cl)cc1	0%	-38%	1	-8%	-14%	10µM*
CC(=O)N1c2ccc(S(=O)(=O)N3CCC(C(=O)N4CCCC(C)C4)CC3)cc2CC1C (stereo unspecified)	0%	-25%	-2	2%	-8%	16µM*
Cc1cc(C)cc(N(CCC#N)C(=O)CSC2=Nc3ccccc3C3CC=NN23)c1 (stereo unspecified)	6%	-47%	-2	-3%	u	23µM*
CCOC(=O)N1CCC(NC(=O)c2ccc3c(c2)N(C)C(=O)/C(=C/c2cccc(OC)c2)S3)CC1	0%	-30%	-2	7%	8%	16µM*
COCCn1c(-c2ccc(SC)cc2)nc2c1c(=O)[nH]c(=O)n2CC(C)C	5%	-19%	0	-3%	-3%	-20%
Cc1ccc(N2CN=C(c3ccccc3)NC2=S)cc1	1%	11µM*	1	23%	4%	u
